# The source made the active and inactive calls. Unless noted, no stated cut-off is given here; in the data, active means inhibition above about 80%; inactive means the rest.
# Columns and labels:
# [1] = hESC survival regulators, cell-based (AID 493140; call rule not given here;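 further: cells exposed to compounds for four days before counting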); conditions: human embryonic stem cell survival screen; stronger effect = higher value
# [2] = liver-stage malaria parasite growth inhibition, primary screen, cell-based, HepG2, luciferase luminescence, HepG2 viability (AID 624349; in the data active means parasite load remaining mostly below about 12%, no sharp cut-off; inactive means mostly above about 10%;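 further: 100% = mean of DMSO negative control wells on the same plate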); conditions: P. berghei liver stage in HepG2, luciferase luminescence, concentration not given here; parasite load remaining: stronger effect = lower value; viability: measured here: HepG2 viability without parasites
# [3] = sensitizers of A549 cells to miR-34 induction, primary screen, imaging, A549 dox-inducible miR-34, nuclei and caspase counts (AID 1347080;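 active means compounds whose cell count with miR-34 switched on is under 0.7 times the count with it off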); conditions: A549 miR-34 inducible, Hoechst nuclei count, 48 h
# [4] = survival rescue of mitochondrial mutant cells in low glucose, primary screen, MELAS cybrids, Rieske KO mouse fibroblasts, CellTiter-Glo (AID 1508586;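 active means mean z-score across replicates of 1.96 or higher in either the MELAS or the Rieske mutant cell line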;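 further: z relative to plate mean and SD of compound and empty wells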)
# [5] = LFS_MB_P medulloblastoma growth inhibition, cell-based, chromothripsis tumors, cisplatin or BGB combos (AID 1671449); conditions: LFS_MB_P medulloblastoma cells;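 further: cells exposed for 96 hours; 0% = vehicle DMSO and 100% = killing by high DMSO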
# [6] = HDN33 neuroblastoma growth inhibition, cell-based, chromothripsis tumors, cisplatin or BGB combos (AID 1671450); conditions: HDN33 neuroblastoma cells, stronger effect = higher value;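 further: cells exposed to compound for four days; 0% = vehicle DMSO and 100% = cell killing by high DMSO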
# [7] = ICB984 medulloblastoma cell growth inhibition, synergistic combos for chromothripsis tumors, cisplatin or BGB combos (AID 1671451; call rule not given here;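 further: cells exposed for 96 hours before readout; 0% = vehicle DMSO and 100% = killing by high DMSO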); conditions: ICB984 medulloblastoma cells, drug combinations, stronger effect = higher value
# [8] = LFS_MB_1R medulloblastoma cell growth inhibition, synergistic combos for chromothripsis tumors, cisplatin or BGB combos (AID 1671452); conditions: LFS_MB_1R medulloblastoma cells, stronger effect = higher value;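 further: cells exposed for 96 hours before readout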
# [9] = HTB85 osteosarcoma cell growth inhibition, synergistic combos for chromothripsis tumors, BGB or cisplatin IC20 combos (AID 1671453); conditions: HTB85 osteosarcoma cells, drug combinations, stronger effect = higher value;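 further: cells exposed for 96 hours before readout; 0% = vehicle DMSO and 100% = high DMSO killing control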
# [10] = CRL2098 osteosarcoma cell growth inhibition, synergistic combos for chromothripsis tumors, BGB or cisplatin IC20 combos (AID 1671454); conditions: CRL2098 osteosarcoma cells, drug combinations, stronger effect = higher value;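 further: cells exposed for 96 h before readout; 0% = vehicle DMSO and 100% = killing by high DMSO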
# [11] = HD-MB03 medulloblastoma cell growth inhibition, synergistic combos for chromothripsis tumors, BGB or cisplatin IC20 combos (AID 1671455; in the data active means inhibition above about 83%;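 further: 0% = vehicle DMSO and 100% = high DMSO as cytotoxic control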); conditions: HD-MB03 medulloblastoma cells, stronger effect = higher value
# [12] = UWB1.289 ovarian carcinoma cell growth inhibition, synergistic combos for chromothripsis tumors, BGB or cisplatin combos (AID 1671456); conditions: UWB1.289 ovarian carcinoma cells, stronger effect = higher value;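 further: cells exposed to compound for four days; 0% = vehicle DMSO and 100% = killing by high DMSO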
# [13] = LFS_MB_2R medulloblastoma cell growth inhibition, synergistic combos for chromothripsis tumors, cisplatin combos (AID 1671457); conditions: LFS_MB_2R medulloblastoma cells, stronger effect = higher value;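 further: cells exposed to compound for four days before readout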
# [14] = MDA-MB-436 breast carcinoma cell growth inhibition, synergistic combos for chromothripsis tumors, BGB or cisplatin combos (AID 1671458; call rule not given here;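 further: cells exposed for 96 hours; 0% = vehicle DMSO and 100% = killing by high DMSO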); conditions: MDA-MB-436 breast carcinoma growth inhibition, drug combinations, stronger effect = higher value
# [15] = UWB1.289_BRCA1 ovarian cancer growth, cell-based, BGB or cisplatin combinations (AID 1671459); conditions: UWB1.289 BRCA1 ovarian carcinoma, drug combinations, stronger effect = higher value
# [16] = human astrocyte viability loss, single and combined drugs, cytotoxicity control for chromothriptic childhood tumor combination screen, cell-based, BGB or cisplatin IC20 combos (AID 1671460); conditions: Human astrocytes, drug combinations, stronger effect = higher value;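 further: cells exposed to compounds for 96 hours before viability readout; 0% = vehicle and 100% = killing control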
# [17] = growth inhibition of BT084 medulloblastoma cells, cell-based, ICGC_MB145, cisplatin and BGB IC40 combos (AID 1671461); conditions: drug combinations, at 0.5 µM, stronger effect = higher value;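 further: cells exposed to drugs for 96 hours; 0% = vehicle DMSO and 100% = high DMSO full killing control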
# [18] = stronger effect = lower value, cell number ratio, induced over uninduced
# [19] = measured here: relative caspase fold change +Dox/-Dox
# [20] = measured here: total cells with miR-34 induction, stronger effect = lower value
# [21] = measured here: total cells without miR-34 induction
# [22] = MELAS cybrid survival, CellTiter-Glo 48 h, stronger effect = higher value
# [23] = Rieske KO mouse fibroblast survival, CellTiter-Glo 72 h
# [24] = measured here: combination with BGB IC40, at 0.05 µM
# [25] = measured here: combination with cisplatin, at 0.5 µM
# [26] = measured here: combination with cisplatin, at 5 µM
smiles,measurement,setting,value
C/C(=C(/CCO)SSCC1CCCO1)N(C=O)Cc1cnc(C)nc1N (centres undefined),survival,[1],5.83 (inactive)
same,parasite load remaining,[2],105% (inactive)
same,viability,[2],73.2%
same,fold change,[3]; [18],0.933 (inactive)
same,fold change,[3]; [19],0.561
same,cell count,[3]; [20],9240
same,cell count,[3]; [21],9910
same,z-score,[4]; [22],0.79 (inactive)
same,z-score,[4]; [23],0.563
NC(=S)NN=Cc1ncccc1N,fold change,[3]; [18],1.15 (inactive)
same,fold change,[3]; [19],0.619
same,cell count,[3]; [20],1840
same,cell count,[3]; [21],1600
same,z-score,[4]; [22],1.28
same,z-score,[4]; [23],3.3
same,inhibition,"[5]; at 0.5 µM, stronger effect = higher value",-16.7% (inactive)
same,inhibition,"[5]; measured here: combination with BGB IC20, at 0.005 µM",-2.55%
same,inhibition,"[5]; measured here: combination with BGB IC40, at 0.005 µM",-23%
same,inhibition,[5]; [24],-3.08%
same,inhibition,"[5]; measured here: combination with cisplatin, at 0.5 µM, stronger effect = higher value",-29.8%
same,inhibition,"[5]; measured here: combination with cisplatin, at 5 µM, stronger effect = higher value",-31.8%
same,inhibition,"[6]; BGB combo, at 5 µM",85%
same,inhibition,[6]; at 0.5 µM,11.9% (inactive)
same,inhibition,"[6]; cisplatin combo, at 5 µM",80.1%
same,inhibition,"[6]; measured here: with BGB IC20 combination, at 0.5 µM",3.11%
same,inhibition,"[6]; measured here: with cisplatin IC20 combination, at 0.5 µM",14.3%
same,inhibition,"[6]; single agent, at 5 µM",84.5%
same,inhibition,"[7]; BGB IC20 combo, at 0.005 µM",-9.24%
same,inhibition,"[7]; BGB IC40 combo, at 0.005 µM",-38.2%
same,inhibition,"[7]; BGB IC40 combo, at 0.05 µM",-31.3%
same,inhibition,[7]; at 0.5 µM,-16.4% (inactive)
same,inhibition,"[7]; cisplatin combo, at 0.05 µM",-36.5%
same,inhibition,"[7]; cisplatin combo, at 0.5 µM",-17.6%
same,inhibition,"[7]; cisplatin combo, at 5 µM",-14.8%
same,inhibition,"[7]; measured here: 5 uM single agent, at 5 µM",-38.9%
same,inhibition,[8]; at 0.5 µM,-7% (inactive)
same,inhibition,[8]; [24],-3.08%
same,inhibition,[8]; [25],22.7%
same,inhibition,[8]; [26],-19.1%
same,inhibition,[9]; at 0.5 µM,-8.27% (inactive)
same,inhibition,"[9]; measured here: with BGB IC20, at 0.5 µM",-17.3%
same,inhibition,"[9]; measured here: with BGB IC20, at 5 µM",67.1%
same,inhibition,"[9]; measured here: with cisplatin IC20, at 0.5 µM",-3.68%
same,inhibition,"[9]; measured here: with cisplatin IC20, at 5 µM",77.8%
same,inhibition,"[9]; single agent, at 5 µM",84.1%
same,inhibition,[10]; at 0.5 µM,-55.6% (inactive)
same,inhibition,"[10]; measured here: combination with BGB at IC20, at 0.5 µM",-6.91%
same,inhibition,"[10]; measured here: combination with cisplatin at IC20, at 0.5 µM",-62.8%
same,inhibition,[11]; at 0.5 µM,-11.3% (inactive)
same,inhibition,"[11]; measured here: combo with BGB at IC20, at 0.5 µM",-13%
same,inhibition,"[11]; measured here: combo with cisplatin at IC20, at 0.5 µM",-15.8%
same,inhibition,[12]; at 0.5 µM,-4.48% (inactive)
same,inhibition,"[12]; measured here: inhibition with BGB combination, at 0.05 µM",-19.9%
same,inhibition,"[12]; measured here: inhibition with cisplatin combination, at 0.05 µM",-12.6%
same,inhibition,[13]; at 0.5 µM,-23.1% (inactive)
same,inhibition,[13]; [25],-11.4%
same,inhibition,[13]; [26],-13.5%
same,inhibition,[14]; at 0.5 µM,-24% (inactive)
same,inhibition,"[14]; measured here: BGB combination, at 0.5 µM",-21.8%
same,inhibition,"[14]; measured here: BGB combination, at 5 µM",39.5%
same,inhibition,"[14]; measured here: cisplatin combination, at 0.5 µM",-34.4%
same,inhibition,"[14]; measured here: cisplatin combination, at 5 µM",62.7%
same,inhibition,"[15]; BGB combination, concentration series, at 5 µM",56.4%
same,inhibition,[15]; at 0.5 µM,0.83% (inactive)
same,inhibition,"[15]; cisplatin combination, concentration series, at 5 µM",62.5%
same,inhibition,[16]; at 0.5 µM,13.8% (inactive)
same,inhibition,"[16]; measured here: combo with BGB IC20, at 0.5 µM",17.9%
same,inhibition,"[16]; measured here: combo with cisplatin IC20, at 0.5 µM",11.3%
same,inhibition,[17],-38.9% (inactive)

# From PubChem BioAssay
